A number with no mark means an inactive call. Calls of active or inactive are those of the source. Calls come from the whole dose curve; as a rule, active = well fitted curve in the direction sought with a large enough effect in the repeat runs; inconclusive = weak or mixed curves; inactive = flat fitted curve, though single readings scatter.
Assay: qHTS assay to test for compound auto fluorescence at 535 nm (green) in HepG2 cells (AID 720675)
Conditions: green autofluorescence 485/535 nm, 1 h; series mostly up to 91.3 µM
Description: National Center for Advancing Translational Sciences [NCATS]
NIH Chemical Genomics Center [NCGC]
U.S. Environmental Protection Agency [EPA]
National Institutes of Environmental Health Sciences [NIEHS]
National Toxicology Program [NTP]
U.S. Food and Drug Administration [FDA]
Compound auto fluorescence often interferes with screening of the compound library against various biological targets and signaling pathways. Some of these compounds may have fluorophoric properties. Such properties may interfere with the assay outputs resulting in false positives and/or negatives. To decrease such complications and ensure the compound activities are relevant in terms of biological response, the Tox21 10K compound library was screened for auto fluorescence.
From the fluorophores used as reporter signals in our screening assays, the auto fluorescence equivalencies of compounds against three fluorophores have been evaluated: Triamterene, Fluorescein and Rose Bengal sodium for blue, green and red fluorescence, respectively. The fluorescence intensities were measured using Excitation/Emission wavelengths at 405/460nm, 485/535nm and 540/590nm for blue, green and red labels, respectively. This assay includes the green fluorescence data.
Tox21 Assay Protocol Summary:
2,000 HepG2 cells in 5 uL of culture medium (MEM containing 10% FBS) per well were dispensed into black wall/clear bottom 1536-well plates using a Multidrop Combi Dispenser (ThermoFisher Scientific, Waltham, MA). The assay plates were incubated overnight at 37 C to allow cell attachment to the well bottom, followed by the transfer of 23 nL compound or DMSO vehicle by a pintool work station (Kalypsys , San Diego, CA). After the assay plates were incubated for 1 hr at 37 C and 5% CO2, fluorescence intensities in the assay plates were measured by an Envision (PerkinElmer, Shelton, CT) plate reader using three labels for measuring blue, green and red fluorescence at […] 460, 535 and 590 nm respectively.
% is set by controls: 0 for no effect and ±100 for the full control effect.

| Compound | outcome | fluorescence, % of fluorescein control |
| --- | --- | --- |
| N#CC(O)c1ccccc1 (stereo not given) | inactive |  |
| CNC(=O)N(C)c1nc2ccccc2s1 | inactive |  |
| OCCSCSCCO | inactive |  |
| O=C1OC(c2ccc(O)c(S(=O)(=O)O)c2)(c2ccc(O)c(S(=O)(=O)O)c2)c2c(Br)c(Br)c(Br)c(Br)c21 | inactive |  |
| [O]=[Cd] | inactive |  |
| O=C1c2ccccc2C(=O)c2ccccc21 | inactive |  |
| COC(=O)c1ccccc1S(=O)(=O)NC(=O)N(C)c1nc(C)nc(OC)n1 | inactive |  |
| CNC(=O)Oc1ccc(N(C)C)c(C)c1 | inactive |  |
| CCC1(c2ccccc2)C(=O)NC(=O)NC1=O | inactive |  |
| CCOP(=O)(N=C1SCCS1)OCC | inactive |  |
| OC(c1ccccc1)(c1ccccc1)C1CCNCC1 |  | 0.0225% [at 18.6 µM] |
| O=C(Cc1ccccc1)OCc1ccccc1 | inactive |  |
| O=[N+]([O-])c1cc(Cl)c(Cl)c(Cl)c1 | inactive |  |
| C[C@]12CC[C@H]3[C@@H](CC=C4C[C@@H](O)CC[C@@]43C)[C@@H]1CC[C@@H]2O | inactive |  |
| CC(CCc1ccccc1)NC(C)C(O)c1ccc(O)cc1 (stereo not given) | inactive |  |
| CCc1cc2c(s1)-n1c(C)nnc1CN=C2c1ccccc1Cl | inactive |  |
| CCOP(=O)(OCC)OP(=O)(OCC)OCC | inactive |  |
| CC(C)NCC(O)c1ccc(N)c(C#N)c1 (stereo not given) | inactive |  |
| CN1CCN(C(=O)O[C@H]2c3nccnc3C(=O)N2c2ccc(Cl)cn2)CC1 | inactive |  |
| CCCCP(CCCC)CCCC | inactive |  |

| Compound | outcome | fluorescence, % of fluorescein control |
| --- | --- | --- |
| CC(COc1ccc(Oc2ccccc2)cc1)Oc1ccccn1 (stereo not given) | inactive |  |
| ClCC(Cl)(Cl)Cl | inactive |  |
| c1cc2c(c(N3CCNCC3)c1)OCCO2 | inactive |  |
| CCCSP(=O)(OCC)Oc1ccc(Br)cc1Cl (stereo not given) | inactive |  |
| CCOC(=O)/C=C(C)/C=C/C[C@@H](C)CCCC(C)C | inactive |  |
| CC(C=O)Cc1ccc2c(c1)OCO2 (stereo not given) | inactive |  |
| CC1CCCCC1NC(=O)Nc1ccccc1 (stereo not given) | inactive |  |
| Nc1c(Br)cc([N+](=O)[O-])cc1[N+](=O)[O-] | inactive |  |
| Nc1cnn(-c2ccccc2)c(=O)c1Cl | inactive |  |
| CCC1(c2ccccc2)C(=O)N=C(O)NC1=O (stereo not given) | inactive |  |
| CN(N=O)C(N)=O | inactive |  |
| O=C(NCO)NCO | inactive |  |
| COCC(=O)N(c1c(C)cccc1C)N1CCOC1=O | inactive |  |
| N#CC(CCc1ccc(Cl)cc1)(Cn1cncn1)c1ccccc1 (stereo not given) | inactive |  |
| CCCSC(=O)Cl | inactive |  |
| CCOP(=S)(OCC)SCSP(=S)(OCC)OCC | inactive |  |
| OCCBr | inactive |  |
| CC(C)CC(N(C)C)C1(c2ccc(Cl)cc2)CCC1 (stereo not given) | inactive |  |
| CCOc1nc(C(Cl)(Cl)Cl)ns1 | inactive |  |
| CCC(C)(C)c1cc(-n2nc3ccccc3n2)c(O)c(C(C)(C)CC)c1 | inactive |  |

From PubChem BioAssay (Tox21)
